Results on 59 compounds are retold here after PubChem BioAssay AID1851 (National Center for Advancing Translational Sciences (NCATS), 2009).

Screen size: about 16,000 compounds; about 5,100 (32%) were called active. Another 25% or so got no clear call; they are omitted. The call rests on the fitted dose curve; in most records, active means well fitted curve in the direction sought with a large enough effect; inconclusive means small, poorly fitted or top-dose-only effect, or effect the other way; inactive means no such curve, though single readings can be large or run the other way. The list shows a part of the results.
On the % scale 0 is the no-effect control and ±100 the full control effect.

For the test, the target named is Cytochrome P450 3A4 (Homo sapiens) (UniProt P08684). Put plainly: Cytochrome panel assay with activity outcomes. The following applies: recombinant CYP, pro-luciferin dealkylation, luminescence, p450-cyp3a4; series mostly up to 57.1 µM.
Sequence of Cytochrome P450 3A4 (Homo sapiens) (P08684 whole entry, looked up): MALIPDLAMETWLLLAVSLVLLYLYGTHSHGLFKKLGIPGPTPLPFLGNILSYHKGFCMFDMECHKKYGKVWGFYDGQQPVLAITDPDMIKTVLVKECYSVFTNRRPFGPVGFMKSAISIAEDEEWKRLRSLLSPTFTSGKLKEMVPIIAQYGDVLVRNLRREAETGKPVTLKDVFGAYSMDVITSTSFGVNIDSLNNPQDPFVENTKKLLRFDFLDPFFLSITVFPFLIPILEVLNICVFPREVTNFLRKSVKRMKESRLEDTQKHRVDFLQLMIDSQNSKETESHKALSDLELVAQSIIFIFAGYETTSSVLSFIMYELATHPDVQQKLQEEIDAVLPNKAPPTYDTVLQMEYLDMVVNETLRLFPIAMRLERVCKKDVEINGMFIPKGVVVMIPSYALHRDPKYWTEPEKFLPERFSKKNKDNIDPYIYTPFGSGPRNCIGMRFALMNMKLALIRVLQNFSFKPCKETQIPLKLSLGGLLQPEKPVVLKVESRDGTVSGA
The AC50 is the concentration giving half of the maximal activity seen. Regarding `O=C(Cc1ccccc1)NC1CCN(S(=O)(=O)c2ccc(C(=O)O)cc2)CC1`, the AC50 entry was “inactive”.

On to `CC(C)[C@H](N)c1nnc(SC/C=C/c2ccccc2)o1`, for which the AC50 is 1.26 µM (active).

On to `CC(=O)NCCNc1ncncc1-c1ccccc1C`, for which the AC50 was 2.51 µM (active).

`CC(=O)OC[C@H]1O[C@@H](ON=C(C)C)[C@H](OC(C)=O)[C@@H](OC(C)=O)[C@H]1OC(C)=O`: the activity, negative = inhibition is -17.9% [at 11.4 µM] (inactive).

Take `NC(=O)C1CCN(C(=O)CN2C(=O)c3ccccc3S2(=O)=O)CC1`: the AC50 result is “inactive”.

Turning to `CCOC(=O)Nc1ccc(C(=O)Oc2ccccc2)c(O)c1`, the AC50 result is “inactive”.

With `COc1cc(/C=N\Nc2nc3ccccc3[nH]2)cc(OC)c1OC`, the activity, negative = inhibition was -13.5% [at 2.29 µM] (inactive).

For the compound `Cc1ccc(-c2nn(C)c(=O)c3ccccc23)cc1CNC(=O)Cn1nc(-c2ccccc2)c2ccccc2c1=O`, the activity, negative = inhibition was -27.5% [at 11.4 µM] (inactive).

`CCN(CC)c1cc(C)c2cc(NC(=O)CNC(C)=O)ccc2n1`: the activity, negative = inhibition was -3.72% [at 11.4 µM] (inactive).

For the compound `Clc1ccccc1-c1nc(NCc2cccnc2)c2ccccc2n1`, the AC50 was 2.51 µM (active).

For `O=C(Nc1cccc(-c2nc3ccccc3s2)c1)c1ccc2c(c1)OCO2`, the AC50 was 2.24 µM (active).

For `CN(C)CCCN1CCC2(CCC(C(C)(C)C)CC2)CC1`, the activity, negative = inhibition was 1.95% [at 11.4 µM] (inactive).

As to `O=C1NC(=O)C(c2ccccc2[N+](=O)[O-])=C1Nc1ccc(O)c(Cl)c1`, the AC50 is 20 µM (active).

Consider `Oc1cc(CN2COc3ccccc32)c(O)cc1CNC1CCCCC1`, for which the activity, negative = inhibition was -5.1% [at 11.4 µM] (inactive).

Regarding `CSC1(SC2=NCCN2)SC2(NCCN2)S1`, the AC50 was 1.26 µM (active).

Consider `CCCS(=O)(=O)N1CCCC(C(=O)NCCCN2CCN(c3ccccc3F)CC2)C1` (centres undefined), for which the AC50 entry is “inactive”.

Turning to `COc1ccc(NC(=O)N2CCC3(CC2)CCN(C(=O)c2cnccn2)CC3)cc1`, the AC50 entry is “inactive”.

Consider `O=C(O)c1ccccc1NCn1c(=S)sc2ccccc21`, for which the activity, negative = inhibition is -19.2% [at 11.4 µM] (inactive).

Consider `N[C@@H](C(=O)O)c1cc(O)ccc1Cl`, for which the AC50 was 15.8 µM (active).

In the case of `CCOC(=O)CC(NC(=O)c1cccs1)c1ccc(OCC)cc1` (centres undefined), the AC50 result is “inactive”.

Take `O=S(=O)(c1ccccc1)N1CCC[C@@]2(CCN(c3ccccc3)C2)C1`: the AC50 is 5.01 µM (active).

In the case of `Cc1cc(Cl)nc2ccc(Cc3ccc4nc(Cl)cc(C)c4c3)cc12`, the concentration at half-maximal activity (AC50) is 3.16 µM (active).

On to `Cc1ccc2[nH]c(-c3ccccc3)c(CN(C)C)c(=O)c2c1`, for which the activity, negative = inhibition was 9.06% [at 2.29 µM] (inactive).

Regarding `Cc1ccc(-n2nnnc2C(=Cc2ccc(N(C)C)cc2)c2nnnn2-c2ccc(C)cc2)cc1`, the AC50 was 3.16 µM (active).

As for `Cc1cc2c(nc1C)CCCN2C[C@@H](O)CN1CCN(C)CC1`, the activity, negative = inhibition was 0.272% [at 11.4 µM] (inactive).

As to `Cc1nn(Cc2ccc(Cl)cc2Cl)c(C)c1NC(=O)c1sc2ccccc2c1Cl`, the AC50 was 7.08 µM (active).

As for `O=C(NCCN1CCN(C(=O)C(c2ccccc2)c2ccccc2)CC1)C(=O)Nc1ccccc1`, the AC50 entry was “inactive”.

As for `N#Cc1c(-c2ccc(Cl)cc2)nc2n(c1=O)CCCS2`, the AC50 result is “inactive”.

For `O=c1c(Cc2ccccc2)c(O)nc2n1CCS2`, the activity, negative = inhibition was -2.9% [at 2.29 µM] (inactive).

Consider `O=C(O)/C=C\C(=O)N1Cc2cc3ccccc3nc2C1`, for which the activity, negative = inhibition is -8.05% [at 11.4 µM] (inactive).

`COc1ccc(CNc2ncnc3ccc(-c4cccnc4)cc23)c(OC)c1`: the AC50 was 1.26 µM (active).

Regarding `Brc1ccc(C2=Nn3c(nnc3-c3cccnc3)SC2)s1`, the AC50 was 3.55 µM (active).

Regarding `COc1ccccc1NC(=O)CCN1C(=O)C2CC=C(Cl)CC2C1=O` (centres undefined), the half-maximal activity concentration (AC50) is 14.1 µM (active).

In the case of `Cc1cc(C)c(-c2cc([C@H](C)O/N=C3/[C@H]4OC4[C@@H](O)[C@H]4[C@H]3CCn3c(=O)n(-c5ccccc5)c(=O)n34)on2)c(C)c1` (some centres undefined), the activity, negative = inhibition was -41% [at 11.4 µM] (inactive).

Take `O=C1CC[C@](CCc2nc3ccccc3[nH]2)(c2ccccc2)C(=O)N1`: the activity, negative = inhibition was -26.9% [at 11.4 µM] (inactive).

Turning to `Cc1ccc(-n2c3c(c(=O)[nH]c2=O)C(C(F)(F)F)(C(F)(F)F)NC(=O)N3)cc1`, the activity, negative = inhibition was -3.33% [at 2.29 µM] (inactive).

For the compound `CC(C)OC(=O)C1=C2SCC(=O)N2C(N)=C(C#N)C1`, the activity, negative = inhibition was -16.2% [at 11.4 µM] (inactive).

On to `C[C@H](N)CCCC(C)(C)O`, for which the activity, negative = inhibition was -5.82% [at 25.6 µM] (inactive).

For the compound `CCNc1ncc2nc(CCc3ccccc3)c(=O)n(CCC#N)c2n1`, the AC50 is 15.8 µM (active).

On to `COc1ccc(NC(=O)CN2c3cccc4cccc(c34)S2(=O)=O)cc1`, for which the AC50 was 4.47 µM (active).

With `N[C@@H](Cc1c[nH]c2ccc([N+](=O)[O-])cc12)C(=O)O`, the activity, negative = inhibition was -8.71% [at 11.4 µM] (inactive).

`CN1CCc2c(sc3c2c(=O)n(-c2ccccc2)c2nncn32)C1`: the AC50 entry is “inactive”.

Turning to `COc1cccc(-c2cncnc2NC2CCNCC2)c1`, the AC50 entry was “inactive”.

`CSc1nsc(SC)c1NC(=O)OCC1CCCO1` (centres undefined): the activity, negative = inhibition is -5.42% [at 11.4 µM] (inactive).

Turning to `CC(=O)OC[C@@H]1O[C@@H](O/N=C2/C[C@@H](O)[C@@H](O)[C@@H]3[C@@H]4C(=O)N(Cc5ccccc5)C(=O)[C@H]4CC[C@H]23)[C@H](OC(C)=O)[C@H](OC(C)=O)[C@@H]1OC(C)=O`, the activity, negative = inhibition was -25% [at 11.4 µM] (inactive).

With `COc1ccc(/C=C(\C#N)C(=O)NCC2CCCO2)cc1OC` (centres undefined), the AC50 entry was “inactive”.

Consider `COc1ccc2c(c1)CCc1sc(NC(=O)c3ccc(C)cc3)nc1-2`, for which the AC50 was 10 µM (active).

`COc1ccc2nccc(C(=O)O)c2c1`: the activity, negative = inhibition was -4.23% [at 25.6 µM] (inactive).

As to `CN1CCN(c2ncc3nc(-c4cn(C)c5ccccc45)c(=O)n(CCc4ccccc4)c3n2)CC1`, the AC50 was 15.8 µM (active).

For the compound `CCOC(=O)Cc1csc(NS(=O)(=O)c2ccccc2)n1`, the activity, negative = inhibition was 6.45% [at 2.29 µM] (inactive).

Regarding `CCOc1ccc(Cc2nc(C)c(CC(=O)N3CCOCC3)c(=O)[nH]2)cc1`, the activity, negative = inhibition was 1.75% [at 11.4 µM] (inactive).

Consider `COc1ccccc1CCn1c(=O)c(-c2cccc(Cl)c2)nc2cncnc21`, for which the concentration at half-maximal activity (AC50) was 6.31 µM (active).

Consider `CN(C)C(=O)c1ccc(-c2ccc3ncnc(NCc4cccs4)c3c2)cc1`, for which the AC50 is 10 µM (active).

Take `CC12CC[C@@H]3c4ccc(OP(=O)(O)O)cc4CCC3C1CCC2=O` (some centres undefined): the activity, negative = inhibition is 5.91% [at 11.4 µM] (inactive).

For `Cc1[nH]n(C(C)(C)C)c(=O)c1Sc1ccccc1`, the AC50 result is “inactive”.

Turning to `COc1cccc(-c2ccc3ncnc(N(C)C)c3c2)c1`, the AC50 is 7.94 µM (active).

For the compound `COc1ccc(C(=O)c2ccccc2)c(O)c1`, the activity, negative = inhibition was -12.2% [at 25.6 µM] (inactive).

Turning to `COC(=O)[C@@]1(Cc2ccc(OC)cc2)[C@@H]2[C@@H](CC(=O)[C@H]2CC(=O)C(=O)N(C)C)CN1C(=O)c1ccccc1`, the half-maximal activity concentration (AC50) was 1 µM (active).

Take `CS(=O)(=O)N1CCC[C@@]2(CCN(c3ccncc3)C2)C1`: the AC50 is 7.94 µM (active).
